Screens (PubChem)
This is a sample that favours compounds with a hit; in the whole collection about 13% have one here.
A350 fluor = qHTS Assay for Spectroscopic Profiling in A350 Spectral Region; Compound autofluorescence, 340/450 nm, Alexa 350 dye-equivalents; hits give high values; max dye-equivalent concentration, M; 59,000 tested, 11% active; AID 590, 2007; in the data active = max dye-equivalent concentration above about 10 nM; inconclusive = mostly about 1.1 nM to 9.6 nM
4MU fluor = qHTS Assay for Spectroscopic Profiling in 4-MU Spectral Region. compound autofluorescence, 340/450 nm, 4-MU equivalents; hits give high values. max dye-equivalent concentration, M. 59,000 tested, 11% active; in the data active = max dye-equivalent concentration above about 10 nM; inconclusive = mostly about 1.1 nM to 9.6 nM
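Intrinsic fluorescence at 340/450 nm (ex/em) was read after 15 min at room temperature in pH 8.0, 100 mM Tris. Each compound concentration expressed as 4-MU-equivalent concentration from a six-point 4-MU standard series on each plate.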
AID923 = qHTS Assay for Allosteric/Competitive Inhibitors of Caspase-1: Spectroscopic Profiling in AFC Spectral Region | compound fluorescence, AFC spectral region (405/520 nm) | Potency, µM (doses to about 57.5 µM), inactives show top-dose fluorescence increase, hits mostly activators | 75,000 tested, 1.1% active | AID 923, 2007; also: potency is read from the fitted curve at half-maximal effect; 0% is about no effect
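Titrations up to 57 uM read every 20 sec for 3 min (405/520 nm) with 50 nM caspase 1 and 5 uM Ac-WEHD-AFC, pH 7.5 HEPES buffer. Fluorescence-vs-time intercept gave baseline, scaled against on-plate AFC standard.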
HSD17B inh = qHTS Assay for Inhibitors of HSD17B4, hydroxysteroid (17-beta) dehydrogenase 4; AID 893, 2007; Potency, µM (highest dose often 57.1 µM), inactives show at the highest dose activity change, negative = inhibition, actives largely listed as inhibitors; 75,000 tested, 7.6% active; recombinant HSD17B10, NADH fluorescence kinetic;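 also: the protocol describes HADH2 (HSD17B10) and not the HSD17B4 of the title; potency is read from the fitted curve at half-maximal effect; % is scaled to controls: 0 for no effect and ±100 for the full control effect; nearly all actives have a fitted effect of over 70% in size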
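Activity followed as NADH fluorescence increase (ex 360, em 450 nm) every 30 seconds for 4 min, using final 90 uM beta-hydroxybutyryl CoA and 1 mM NAD+. Recombinant His-tagged enzyme, 20 nM, pH 9.0 Tris buffer, 15 min compound preincubation.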
HADH2 inhib = qHTS Assay for Inhibitors of HADH2 (Hydroxyacyl-Coenzyme A Dehydrogenase, Type II). 3-hydroxyacyl-CoA dehydrogenase type-2 (Homo sapiens), Q99714. recombinant HADH2, NADH fluorescence, beta-hydroxybutyryl-CoA. Potency, µM (highest dose often 57.1 µM), for inactives: at the highest dose activity change, negative = inhibition, usual class: inhibitors. 73,000 tested, 3.4% active; also: potency is read from the fitted curve at half-maximal effect; % is scaled to controls: 0 for no effect and ±100 for the full control effect; nearly all actives have a fitted effect of over 60% in size
Target sequence (Q99714 whole entry, looked up, one chain of several): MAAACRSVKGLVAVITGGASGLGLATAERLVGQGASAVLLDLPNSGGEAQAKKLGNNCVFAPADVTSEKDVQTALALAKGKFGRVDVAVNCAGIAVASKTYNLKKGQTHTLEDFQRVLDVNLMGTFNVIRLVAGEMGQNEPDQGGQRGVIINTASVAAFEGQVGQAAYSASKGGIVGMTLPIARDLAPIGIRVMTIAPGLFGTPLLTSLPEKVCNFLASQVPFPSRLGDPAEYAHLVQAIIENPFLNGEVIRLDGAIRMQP
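Read-out: 360 nm excitation, 450 nm emission, kinetic over 4 min. Conditions: His-tagged human HADH2 20 nM, pH 9.0 Tris with Tween-20, 1 mM NAD+, 90 uM beta-hydroxybutyryl-CoA.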
* hit, by the source's call; [ ] = dose if it differs, or a comment. Unless noted, calls follow the shape of the dose curve; as a rule, active = well fitted curve in the direction sought with a large enough effect; inconclusive = small, poorly fitted or top-dose-only effect, or another doubt; inactive = no such curve, though single readings can be large; an effect the other way counts as inactive or inconclusive.

Screening CC(C)CCNC(=O)C(c1ccco1)N(Cc1ccccc1)C(=O)c1snc(C(N)=O)c1N (stereo not drawn) returned A350 fluor 1.13e-07M*, 4MU fluor 1.21e-07M*, AID923 5.0%, HSD17B inh inconclusive and HADH2 inhib 5.6%.
COc1ccc2[nH]c(=O)c(CN(CCCN3CCOCC3)C(=O)NCc3ccccc3)cc2c1 was read as A350 fluor 1.65e-07M*, 4MU fluor 2.15e-07M*, AID923 2.0%, HSD17B inh 31.6µM* and HADH2 inhib -12.4%.
Screening CCc1ccc2[nH]c(=O)c(CN(CCCN3CCOCC3)C(=O)Nc3ccccc3)cc2c1 returned A350 fluor inactive, 4MU fluor inactive, AID923 -2.2%, HSD17B inh -9.6% and HADH2 inhib -1.4%.
CC(C)CO/N=C1/C[C@@H](O)[C@@H](O)[C@@H]2[C@@H]3C(=O)N(C4CCCCC4)C(=O)[C@H]3CC[C@@H]12 was read as AID923 12.4%[11.5 µM], HSD17B inh -2.1%[11.4 µM] and HADH2 inhib 7.4%[11.4 µM].
Screening c1ccc2c(c1)oc1c(Nc3ccc4c(c3)OCO4)ncnc12 returned A350 fluor inconclusive, 4MU fluor 2.46e-08M*, AID923 1.7%, HSD17B inh -2.1% and HADH2 inhib -10.4%.
O=S(=O)(Nc1nc2ccccc2nc1NCC1CCCO1)c1cccs1 (stereo not drawn) was read as A350 fluor 5.8e-08M*, 4MU fluor 4.44e-08M*, AID923 2.8%, HSD17B inh -5.0% and HADH2 inhib -7.7%.
Screening CCOC(=O)c1cnc(N(C)C)nc1SC(=N)N returned A350 fluor inactive, 4MU fluor inactive, AID923 -0.8%[11.5 µM], HSD17B inh -9.0%[11.4 µM] and HADH2 inhib inconclusive.
Screening O=C(Nc1ccccc1)N1CC2(CCN(C(=O)c3cc(C(F)(F)F)cc(C(F)(F)F)c3)CC2)C1 returned A350 fluor inactive, 4MU fluor inactive, AID923 -1.3%, HSD17B inh -0.9% and HADH2 inhib 1.3%.
`S=C(c1ccc(-c2cccc(Cl)c2)o1)N1CCOCC1` gave AID923 -0.2%, HSD17B inh inconclusive and HADH2 inhib 6.31µM*.
`COc1ccc(-c2cc3ccccc3n2CC(O)Cn2nc(C)cc2C)cc1` (stereo not drawn) gave A350 fluor inactive, 4MU fluor inactive, AID923 4.1%, HSD17B inh 25.1µM* and HADH2 inhib -22.5%.
For CC(=O)c1cccc(NC(=O)C2CCCC2)c1 the results were AID923 0.5%, HSD17B inh -1.1% and HADH2 inhib -2.3%[11.4 µM].
`O=C(O)c1oc2ccc(Br)cc2c1-n1cccc1` gave A350 fluor inactive, 4MU fluor inactive, AID923 0.4%, HSD17B inh -18.8% and HADH2 inhib -9.1%.
`C=CCn1c(-c2ccccc2)n[nH]c1=S` gave A350 fluor inactive and 4MU fluor inactive.
CCN(CC)S(=O)(=O)c1ccc2[nH]cc(C(=O)NCCN3CCCCC3C)c(=O)c2c1 (stereo not drawn) was read as A350 fluor 1.27e-08M*, 4MU fluor inconclusive, AID923 -1.7%, HSD17B inh 31.6µM* and HADH2 inhib inconclusive.
Screening O=C(O)[C@@H](Br)[C@@H](Br)c1ccccc1[N+](=O)[O-] returned A350 fluor inactive, 4MU fluor inactive, AID923 -1.2%[11.5 µM], HSD17B inh 2.6%[11.4 µM] and HADH2 inhib -14.1%[11.4 µM].
For COc1ccc(CCNc2oc(COc3ccccc3F)nc2C#N)cc1OC the results were A350 fluor inactive, 4MU fluor inactive, AID923 2.8%, HSD17B inh -6.6% and HADH2 inhib 19.4%.
`COc1ccc(CNC(=O)C(C)N(Cc2ccco2)C(=O)c2snc(C(N)=O)c2N)cc1` (stereo not drawn) gave A350 fluor 1.94e-07M*, 4MU fluor 1.29e-07M*, AID923 2.4%, HSD17B inh inconclusive and HADH2 inhib -18.1%.
